Screening results as filed in PubChem BioAssay.
MARV entry inh = qHTS for inhibitors of binding or entry into cells for Marburg Virus; Marburg virus pseudotyped entry inhibition, cell reporter; Potency, µM (doses to about 37.8 µM), usual class: inhibitors; actives 1.8% (n = 300,000); AID 540276, 2011; calls by dose curve; tested in HEK293 cells
HCV inhibitor = qHTS Assay for Inhibitors of Hepatitis C Virus (HCV); Potency, µM (titrated, usually from 41.8 µM), hits mostly inhibitors; actives 3.4% (n = 340,000); Huh7.5.1 HCVcc-Cre infection, luciferase reporter, 44 h
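Infectious HCVcc-Cre (~0.5 moi) was added to cells just after compound, with cells seeded 4 h earlier at 1,000 per well. Luciferase activity after 44 h culture reported infection; substrate was incubated 15 min at room temperature before reading.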
FMDV inh = High Throughput Screening for Foot and Mouth Disease Virus Antivirals | FMDV antiviral cell-based qHTS | Potency, µM (doses to about 57.9 µM), hits mostly inhibitors | actives 1.2% (n = 410,000) | AID 1159524, 2015; calls by dose curve; tested in HEK293T cells; further: read-out not given here; nearly all actives have a fitted effect of over 45% in size
HCMV inh = qHTS Assay for inhibitors of the human cytomegalovirus (HCMV); HFF cells, HCMV-luciferase reporter, 72 h; stronger effect = lower value; activity change, negative = inhibition, % at 57.5 µM; actives 4.5% (n = 410,000); AID 1259415, 2018; in the data active means activity change below about -60%; inconclusive means no clear call, values can overlap the other calls; inactive means above about -39%
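After 16 h attachment at 37C, HFF cells received test compound and HCMV-luciferase (1 PFU/cell); reporter luminescence read 72 h later, data normalized against buffer-only and known inhibitor Salinomycin.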
FBPA Giardia inh = qHTS Assay for Inhibitors of Fructose-1,6-bisphosphate Aldolase from Giardia Lamblia. actives 0.71% (n = 290,000). purified Giardia FBPA. AID 2451, 2010. A8B2U2. Potency, µM (series often up to 59.6 µM), usual class: inhibitors; further: nearly all actives have a fitted effect of over 55% in size
Target sequence (A8B2U2 whole entry, looked up): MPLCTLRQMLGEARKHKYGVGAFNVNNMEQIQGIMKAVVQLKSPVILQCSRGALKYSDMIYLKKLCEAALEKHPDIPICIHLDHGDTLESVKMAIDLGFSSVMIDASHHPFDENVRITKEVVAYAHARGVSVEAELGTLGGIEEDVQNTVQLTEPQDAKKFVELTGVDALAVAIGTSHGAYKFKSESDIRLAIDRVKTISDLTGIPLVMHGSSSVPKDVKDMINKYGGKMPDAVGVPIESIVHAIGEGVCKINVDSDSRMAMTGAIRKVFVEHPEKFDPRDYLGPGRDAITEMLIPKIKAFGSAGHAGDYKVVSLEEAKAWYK
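Giardia FBPA (40 nM reagent) was preincubated 10 min at RT with compound (up to 57.5 uM final), then substrate plus GAPDH/TPI/NAD/arsenate coupling system with diaphorase/resazurin was added; resorufin fluorescence (525/598 nm) was read after 20 min.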
LASV entry inh = qHTS for Inhibitors of binding or entry into cells for Lassa Virus. actives 1.2% (n = 300,000). Potency, µM (series often up to 37.9 µM), hits mostly inhibitors. Lassa virus pseudotype entry inhibition, cell reporter; calls by dose curve; tested in HEK293 cells; further: nearly all actives have a fitted effect of over 50% in size
Of the large screens only hits and unclear results are named; the others gave an inactive call. An excerpt weighted towards active compounds, which were near 8.3% of everything screened. Unless noted, the call rests on the fitted dose curve; in most records, active means well fitted curve in the direction sought with a large enough effect; inconclusive means small, poorly fitted or top-dose-only effect, or another doubt; inactive means no such curve, though single readings can be large; an effect the other way counts as inactive or inconclusive.

CCOC(=O)CSC1=C(C#N)C(c2ccc(Cl)cc2)CC(=O)N1 (stereo unspecified)	HCV inhibitor inconclusive (no result: MARV entry inh, LASV entry inh)
CC(=O)[C@H]1CCC2C3CC=C4C[C@@H](OS(=O)(=O)O)CC[C@]4(C)C3CC[C@@]21C (stereo partly specified)	LASV entry inh inconclusive (no result: HCV inhibitor, FMDV inh, HCMV inh)
CCOCC(O)CNc1ccccc1 (stereo unspecified)	MARV entry inh inconclusive, HCMV inh inconclusive
O=C(N/N=C/c1ccc(Cl)cc1Cl)c1n[nH]c2c1CCCC2	MARV entry inh inconclusive, LASV entry inh inconclusive
COC(=O)c1cc2sc(C)cc2n1Cc1ccc(Br)cc1F	none (no result: HCV inhibitor, FBPA Giardia inh, LASV entry inh)
CCOC(=O)C1=C(C)NC(=O)NC1c1ccc(-c2ccccc2F)o1 (stereo unspecified)	HCV inhibitor inconclusive, FMDV inh inconclusive, HCMV inh -61, LASV entry inh inconclusive
O=C(NCc1ccc(Cl)cc1)C(=O)Nc1ccc(Br)cc1	none (no result: MARV entry inh, HCV inhibitor, FBPA Giardia inh)
CCOC(=O)c1sc2nc(N3CCOCC3)c3c(c2c1N)CCC3	HCV inhibitor inconclusive
O=C(c1cccs1)N1CCCC1	none
COc1cccc(CN(C)C(=O)c2[nH]c(C)c(C(C)=O)c2C)c1OC	MARV entry inh inconclusive, HCV inhibitor 11µM, FMDV inh inconclusive
COc1ccc(-c2sc3ccc(N4CCOCC4)cc3c2C#CC(C)(C)O)cc1	HCV inhibitor inconclusive (no result: MARV entry inh, FBPA Giardia inh, LASV entry inh)
CCNC(=S)NCCC1=c2ccccc2=N/C1=C\c1c(O)n(C)c(=O)n(C)c1=O	FMDV inh 39.8µM (no result: MARV entry inh, LASV entry inh)
CN(C)c1ccc(Nc2ncnc3ccc(Br)cc23)cc1	HCMV inh -76.1 (no result: MARV entry inh, LASV entry inh)
COc1cc(C(=O)N/N=C/c2cccc(Oc3ccccc3)c2)ccc1O	HCMV inh -78
O=C(CN1CCNCC1)NC1CCCCC1	none (no result: MARV entry inh, HCV inhibitor, FMDV inh, FBPA Giardia inh, LASV entry inh)
CC(C)c1nc(N2CCN(C(=O)c3ccco3)CC2)c2c3c(sc2n1)CCCC3	MARV entry inh 18µM, HCV inhibitor 22µM, LASV entry inh inconclusive (no result: FMDV inh)
CCOc1cc(CNCCO)cc(Br)c1OCc1cccs1	MARV entry inh inconclusive, HCV inhibitor 5.6µM, FMDV inh inconclusive, HCMV inh inconclusive
Cn1c(/C=N/NC(=O)c2ccccc2Br)nc2ccccc21	LASV entry inh inconclusive (no result: FMDV inh)
CN(C)c1ccc(/C=C/c2cc[n+](C)cc2)cc1	MARV entry inh inconclusive, HCV inhibitor 1.8µM, HCMV inh -101, LASV entry inh inconclusive
CCN1CCN(C(=O)c2cnn(-c3ccc(F)cc3F)c2C2CCN(C(=O)OC(C)(C)C)CC2)CC1	HCMV inh active (no result: MARV entry inh, HCV inhibitor, FBPA Giardia inh)
C[C@]12CC(O)C3C(CCC4=CC(=O)CC[C@@]43C)C1CCC2c1csc(-c2ccccc2)n1 (stereo partly specified)	HCV inhibitor inconclusive, HCMV inh -76 (no result: MARV entry inh, LASV entry inh)
Cc1cc(C)nc(NC(N)=NCCc2c[nH]c3ccccc23)n1	MARV entry inh inconclusive, HCV inhibitor 10µM, HCMV inh -97
Cc1[nH][nH]c(=O)c1C(c1ccc(-c2ccc(F)cc2)o1)c1c(C)[nH][nH]c1=O	FBPA Giardia inh inconclusive
Cc1cc(C(=O)COc2ccccc2C(N)=O)c(C)n1CC1CCCO1 (stereo unspecified)	MARV entry inh inconclusive, HCV inhibitor 1.78µM, FMDV inh 28.2µM, HCMV inh -62.0
NCC12CC3CC(C1)CC(c1ccc(Br)cc1)(C3)C2	HCV inhibitor 13µM, FMDV inh inconclusive (no result: MARV entry inh, LASV entry inh)
Clc1ccc(/C=C/c2nc3ccccc3[nH]2)cc1	MARV entry inh 8.2µM, HCV inhibitor inconclusive, HCMV inh inconclusive, LASV entry inh inconclusive
CC(C)(O)C#Cc1ccc(CN2CCc3nnc(CNC(=O)c4cccc(F)c4)n3CC2)cc1	none (no result: MARV entry inh, HCV inhibitor, HCMV inh, FBPA Giardia inh, LASV entry inh)
CCCn1c(CN(C)Cc2ccccc2)nc2c1c(=O)n(C)c(=O)n2C	MARV entry inh inconclusive, HCV inhibitor 7.94µM, FMDV inh 7.94µM, HCMV inh -68.1, LASV entry inh inconclusive
O=C(CS(=O)c1ccccc1[N+](=O)[O-])Oc1ccc(Br)cc1 (stereo unspecified)	none
COc1cc(/C=N/NC(=O)c2ccc(N)cc2)ccc1OC(=O)c1cccc(C)c1	HCV inhibitor inconclusive
CS(=O)(=O)NCCSc1nnnn1-c1ccccc1	MARV entry inh inconclusive
CCC1CN(CCC(=O)NC2CCOC(C)(C)C2)Cc2cc(OC)ccc2O1 (stereo unspecified)	none (no result: MARV entry inh, HCV inhibitor, HCMV inh, FBPA Giardia inh, LASV entry inh)
Cc1sc2nc(C(C)C)nc(SCC(=O)N3CCN(C(=O)c4ccco4)CC3)c2c1C	HCV inhibitor 11µM, FMDV inh inconclusive
COc1ccccc1C1C=C(c2ccc(C)cc2)Nc2nnnn21 (stereo unspecified)	HCV inhibitor inconclusive
Cc1oc2c(c(C)cc3oc(=O)c(CC(=O)NCCc4ccccc4F)c(C)c32)c1C	HCMV inh inconclusive (no result: HCV inhibitor, FBPA Giardia inh)
Cc1cccc2cc(-c3ccccc3)c(-c3ccccc3)c[n+]12	MARV entry inh inconclusive, HCV inhibitor inconclusive, FMDV inh inconclusive, HCMV inh -97, LASV entry inh 11µM
CCN1/C(=C\c2ccc3cc(C)ccc3[n+]2CC)Sc2cc(C)c(C)cc21	MARV entry inh inconclusive, HCV inhibitor 2.8µM, FMDV inh inconclusive, HCMV inh -97 (no result: LASV entry inh)
CCN1/C(=C/c2ccc3cccc(C)c3[n+]2CC)Sc2ccccc21	MARV entry inh 2.6µM, HCV inhibitor 6.3µM, FMDV inh 7.9µM, HCMV inh -104, LASV entry inh 6.5µM
COc1ccccc1N1CCN(c2nc(CNC(=O)c3ccccc3F)nc3ccccc23)CC1	none (no result: MARV entry inh, HCV inhibitor, HCMV inh, FBPA Giardia inh, LASV entry inh)
OC(CNc1ccccc1)COc1ccc(OCC(O)CNc2ccccc2)cc1 (stereo unspecified)	MARV entry inh 11µM, HCV inhibitor inconclusive, FMDV inh inconclusive, HCMV inh inconclusive, LASV entry inh inconclusive
Cc1[nH]n2c(=O)cc(-c3ccc(Cl)cc3)nc2c1-c1ccccc1	MARV entry inh 11µM, FMDV inh inconclusive, HCMV inh -107, LASV entry inh 2.5µM (no result: HCV inhibitor, FBPA Giardia inh)
CC(C)(C)OC(=O)C(Br)CCBr (stereo unspecified)	none (no result: MARV entry inh, HCV inhibitor, FMDV inh, HCMV inh, LASV entry inh)
C[C@@H]1CCCCO[C@@H](CN(C)Cc2ccc3c(c2)OCO3)[C@@H](C)CN([C@H](C)CO)C(=O)c2cc(NS(=O)(=O)c3ccccc3)ccc2O1	FMDV inh inconclusive, HCMV inh -69 (no result: MARV entry inh, HCV inhibitor, FBPA Giardia inh, LASV entry inh)
Cc1ccc(Cl)cc1N1CCN(CCCNC(=O)Cn2ncc3c([nH]c4ccccc43)c2=O)CC1	none (no result: MARV entry inh, HCV inhibitor, FBPA Giardia inh)
COc1ccccc1C1NC(=O)NC(C)=C1C(=O)Nc1cccc(C)c1C (stereo unspecified)	none (no result: MARV entry inh, LASV entry inh)
Cc1cccc(C)c1Nc1nnc(SCc2cn3cccc(C)c3n2)s1	HCMV inh -70 (no result: LASV entry inh)
COc1cccc(Nc2nc3cc(Cl)c(Cl)cc3nc2-n2nc(C)cc2C)c1	none (no result: HCV inhibitor, FBPA Giardia inh)
COc1ccc2sc(-c3ccc(N(C)C)cc3)c(C#Cc3cncn3C)c2c1	HCV inhibitor 2.5µM (no result: MARV entry inh, FBPA Giardia inh, LASV entry inh)
